# Reference: PubChem BioAssay (NCATS)
# Results filed as inconclusive are left out. Entries that show only a call come without a potency. Calls of active or inactive are those of the source. Unless noted, calls follow the shape of the dose curve; as a rule, active = well fitted curve in the direction sought with a large enough effect; inconclusive = small, poorly fitted or top-dose-only effect, or another doubt; inactive = no such curve, though single readings can be large; an effect the other way counts as inactive or inconclusive.
# Columns and labels:
# [1] = AP1 Signaling Pathway (AID 357; active = well fitted curve in either direction with a large enough effect, not every such curve was filed as active;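 also: ME-180 reporter cells stimulated with EGF at its EC50 level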); conditions: ME-180 AP-1-bla reporter, EGF-induced, beta-lactamase ratio, 5 h; at 38 µM (top of the series)
# In short: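 Titration-series screen for positive or negative modulators of EC50 EGF-induced signaling in ME-180 cells carrying an AP-1-driven beta-lactamase reporter. After 5 hours at 37 degrees Celsius, CCF4 460nm/530nm emission ratio gave %Activity; AC50 values derived.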
# [2] = target: Cytochrome P450 1A2 (Homo sapiens) (UniProt P05177); test: p450-cyp1a2 (AID 410; calls by dose curve); conditions: recombinant CYP1A2, luciferin-ME demethylation, luminescence; series mostly up to 57 µM
# In short: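 Human CYP1A2 (20nM) demethylated Luciferin-ME at its Km (100uM) in 100mM KPO4. After 10 min compound preincubation, NADPH regeneration ran the reaction 60 min at room temperature. Luciferin was read by luminescence, normalized to 57 uM furafylline.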
# [3] = NFAT Signaling Pathway (AID 444; active = well fitted curve in either direction with a large enough effect, not every such curve was filed as active;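 also: carbachol stimulus at about its EC50 of 1 µM final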); conditions: Jurkat NFAT-bla M1, carbachol, beta-lactamase ratio, 5 h; at 38 µM (top of the series)
# In short: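 Jurkat cells carrying an NFAT-driven β-lactamase reporter and co-transfected muscarinic M1 receptor were treated with compound plus carbachol (1 uM final, an EC50 level) for 5 h at 37 °C. CCF4 loading followed for 1 h at RT; 460/530 nm ratio gave %activity.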
# [4] = Stat Signaling Pathway (AID 446; active = well fitted curve in either direction with a large enough effect, not every such curve was filed as active;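 also: ME-180 cervical cancer cells given 40 pM IL-6 alongside compound; SIE-controlled beta-lactamase reporter measured as 460/530 nm FRET emission ratio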); conditions: ME-180 SIE beta-lactamase reporter, IL-6 stimulated, 5 h; at 38 µM (top of the series)
# In short: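 ME-180 SIE-bla cells; overnight plating; cpd + IL-6 40 pM, 5 h, 37 C; LiveBLAzer 2.5 h RT; 460/530 nm emission ratio. Normalized to 300 pM IL-6 and 125 nM JAK inhibitor controls.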
# [5] = target: Glucocorticoid receptor (Homo sapiens) (UniProt P04150); test: GR-GFP Redistribution (AID 450;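 active = compounds whose dose series gives a full or clear partial fitted curve of increased nuclear translocation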; also: potency is read from the fitted curve at half-maximal effect); conditions: U2OS GR-GFP nuclear translocation, laser cytometry, 2 h
# [6] = target: Glucocorticoid receptor (Homo sapiens) (UniProt P04150); test: GR-EFC Redistribution (AID 451; calls by dose curve; also: potency is read from the fitted curve at half-maximal effect); conditions: CHO-K1 GR-EFC translocation, beta-gal luminescence, 2 h
# In short: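 CHO-K1 cells stably expressing nuclear-localized β-gal enzyme acceptor and GR fused C-terminally to the enzyme donor fragment; ligand-driven nuclear translocation restores β-gal by complementation. Compounds titrated up to 46 uM final, 2 h at 37 °C; luminescence read.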
# [7] = target: Mitogen-activated protein kinase 10 (Mus musculus) (UniProt Q61831); test: JNK3 AlphaScreen Assay (AID 530; active = well fitted curve in either direction with a large enough effect, not every such curve was filed as active;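 also: kinase came from lysate of stimulated human HepG2 cells; signal reports phosphorylation of biotinylated GST-cJun 1-79 at Ser73 with 10 µM ATP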); conditions: JNK3 lysate, c-Jun phosphorylation; series mostly up to 57.1 µM
# In short: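 JNK3 came from HepG2 lysates pre-activated with IL-1beta and TNF-alpha and phosphorylated biotinylated GST-cJun (1-79) at 10 uM ATP, pH 7.6, room temperature. Compounds were titrated. AlphaScreen signal used anti-phospho-cJun (Ser73) antibody.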
# [8] = target: 3',5'-cyclic-AMP phosphodiesterase 4B (Homo sapiens) (UniProt Q07343); test: qHTS Assay for Inhibitors of PDE-IV (AID 607; active = well fitted activation curve with a large enough effect in the main read-out, with a control signal flat, not every such curve was filed as active); conditions: HEK293 ACTOne CNG channel cells, membrane potential fluorescence; series mostly up to 22.9 µM
# In short: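 ACTOne HEK293 cells carry a modified cAMP-gated CNG channel and express endogenous PDE4; plated 1000 cells/well, compounds up to 22.9 uM final. Membrane-potential dye fluorescence (ex 535/em 590) was read; parental cells received 10 uM forskolin + 100 uM RO 20-1724.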
# [9] = target: Guanine nucleotide-binding protein G(i) subunit alpha-1 (Homo sapiens) (UniProt P63096); test: qHTS Assay for Inhibitors of RGS12 GoLoco Motif Activity (Green Fluorophore) (AID 879); conditions: Galphai1/FITC-RGS12 GoLoco peptide, fluorescence polarization; series mostly up to 57.1 µM;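 also: negative values mean loss of peptide binding seen as reduced polarization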
# In short: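 Fluorescence polarization assay: 50 nM Gαi1 with 10 nM FITC-labeled RGS12 GoLoco peptide in 10 mM Tris pH 7.5, 150 mM NaCl, 0.1 mM GDP, 0.05% NP40, 10 min at room temperature with compound.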
# [10] = qHTS Assay for Identification of Small Molecule Agonists for Thrombopoietin (TPO) Signaling Pathway (AID 917); conditions: TPO signaling pathway reporter cells, agonist qHTS, stimulated with TPO at its EC50; series mostly up to 38.5 µM
# In short: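 Luminescence from a Glycoprotein IIb promoter–driven luciferase reporter served as read-out in murine Ba/F3 cells carrying the human TPO receptor. Cells, deprived of IL-3 overnight, received compounds with 26 pM TPO and were incubated 24 hrs at 37 C.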
# [11] = target: Muscarinic acetylcholine receptor M1 (Rattus norvegicus) (UniProt P08482); test: qHTS Assay for Antagonists of Acetylcholine Muscarinic M1 Receptor: Measurement of IP-One Response (AID 944); conditions: CHO-M1 cells, IP-One HTRF, antagonist mode; series mostly up to 46.1 µM; also: nearly all actives have a fitted effect of over 75% in size
# In short: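 CHO cells expressing rat M1 receptor, recovered overnight, were pre-incubated 10 min with compound, then stimulated 30 min with carbachol at EC80 (200 nM) in LiCl-containing buffer, pH 7.4. IP1 accumulation was read by HTRF (620/665 nm).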
# [12] = target: Pyruvate kinase (Leishmania mexicana) (UniProt Q27686); test: qHTS Validation Assay for Inhibitors of Leishmania Mexicana Pyruvate Kinase (AID 945); conditions: purified L. mexicana pyruvate kinase, enzyme activity, E451W mutant enzyme; series mostly up to 57.5 µM
# In short: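 The enzyme is a highly purified E451W mutant of LmPYK used at 0.2 nM. It converts 0.5 mM PEP and 0.1 mM ADP over 1 h at room temperature; product ATP is quantified by luciferase luminescence relative to DMSO controls.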
# [13] = target: Pyruvate kinase PKM (Homo sapiens) (UniProt P14618); test: qHTS Assay for Activators of Human Muscle Pyruvate Kinase (AID 954; active = well fitted curve in the direction sought with a large enough effect, not every such curve was filed as active); conditions: purified human muscle pyruvate kinase, luciferase-coupled luminescence, 1 h; series mostly up to 57.5 µM
# In short: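 Luminescence from a luciferase ATP-detection/stop reagent reported PKM2 activity. Reactions contained 0.1 nM purified human enzyme, 0.5 mM PEP, 0.1 mM ADP and 7 mM MgCl2 at pH 7.2, run 1 h at RT.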
# [14] = target: alpha-glucosidase (Oryza sativa, rice) (UniProt Q653V4); test: Counterscreen for Glucocerebrosidase Inhibitors: qHTS Assay for Rice alpha-Glucosidase at pH 5.0 (AID 997); conditions: rice alpha-glucosidase enzyme activity; series mostly up to 76.9 µM
# In short: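 Rice alpha-glucosidase (4 nM final) with 400 uM 4-methylumbelliferyl-alpha-D-glucopyranoside in citrate buffer pH 5.0, 20 min at room temperature, stopped at pH 10; fluorescence 365/440 nm, compounds 0.7 nM–77 uM, AC50 from Hill fits.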
# [15] = Validation of Assay for Modulators of Lamin A Splicing (AID 1459; active = well fitted curve in the direction sought with a large enough effect in the signal ratio; the % refers to the signal ratio;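 also: cells exposed to compound for two days before reading; ratio rise marks activators and ratio drop marks inhibitors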); conditions: Lamin A splicing dual RFP/GFP fluorescence reporter; series mostly up to 9.22 µM
# In short: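 HeLa S3 lamin A-EGFP/DsRed2 stable clone, 600 cells/well, Opti-MEM 2% FBS; compounds by pin tool; 48 hrs, 37 °C/5% CO2; Acumen 488 nm scan, objects 10-100 um; GFP/RFP intensity ratio.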
# [16] = qHTS Assay for Lipid Storage Modulators (AID 1519; calls by dose curve); conditions: Drosophila S3 cells, BODIPY lipid droplet/cell ratio, laser cytometry, cells loaded with oleic acid
# In short: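 Cells seeded at 5,000 per well were treated with compounds over a concentration series and loaded with oleic acid (400 uM, as added). Lipid droplet fluorescence (488 nm excitation, 500-530 nm channel) was read by laser-scanning cytometry and normalized to 20 uM Triacsin C.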
# [17] = target: DNA repair nuclease/redox regulator APEX1 (Homo sapiens) (UniProt P27695); test: qHTS Validation Assay for Inhibitors of the Human Apurinic/apyrimidinic Endonuclease 1 (APE1) (AID 1705;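 also: TAMRA fluorescence gain over two minutes as APE1 cuts a quenched THF abasic duplex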); conditions: purified APE1 endonuclease activity, fluorescence, titration; series mostly up to 57.1 µM
# In short: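 qHTS, 1536-well. APE1 + cpd 15 min RT → 50 nM TAMRA/BHQ-2 THF-abasic dsDNA substrate → kinetic fluorescence, 3 reads/60 s; delta(read3−read1) = reaction progress. No-enzyme buffer = negative control.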
# [18] = Counterscreen for APE1 Inhibitors: Fluorescent Dye Displacement Validation Assay (AID 1707); conditions: fluorescent dye displacement from DNA; series mostly up to 57.1 µM
# In short: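 Thiazole Orange displacement from dsDNA: 250 nM ThO with 50 nM TAMRA-labelled abasic-site (tetrahydrofuran) duplex in 50 mM Tris-HCl pH7.5, 50mM NaCl, 2 mM MgCl2, 0.01% Tween-20. Loss of endpoint fluorescence (ex 480 nm, em 540 nm) flags DNA binders.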
# [19] = target: Endonuclease 4 (Escherichia coli (strain K12)) (UniProt P0A6C1); test: Counterscreen for APE1 Inhibitors: qHTS Validation Assay for Inhibitors of Endonuclease IV (AID 1708); conditions: E. coli endonuclease IV, DNA cleavage fluorescence; series mostly up to 57.1 µM
# In short: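 2 nM enzyme was preincubated with compounds for 15 min at room temperature in 50 mM Tris-HCl pH 7.5, 50 mM NaCl, 2 mM MgCl2, 1 mM DTT, 0.01% Tween-20. 50 nM THF-abasic TAMRA/BHQ-2 duplex substrate started the reaction.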
# Glucocorticoid receptor (Homo sapiens), sequence (P04150 whole entry, looked up, the tested form may be a part): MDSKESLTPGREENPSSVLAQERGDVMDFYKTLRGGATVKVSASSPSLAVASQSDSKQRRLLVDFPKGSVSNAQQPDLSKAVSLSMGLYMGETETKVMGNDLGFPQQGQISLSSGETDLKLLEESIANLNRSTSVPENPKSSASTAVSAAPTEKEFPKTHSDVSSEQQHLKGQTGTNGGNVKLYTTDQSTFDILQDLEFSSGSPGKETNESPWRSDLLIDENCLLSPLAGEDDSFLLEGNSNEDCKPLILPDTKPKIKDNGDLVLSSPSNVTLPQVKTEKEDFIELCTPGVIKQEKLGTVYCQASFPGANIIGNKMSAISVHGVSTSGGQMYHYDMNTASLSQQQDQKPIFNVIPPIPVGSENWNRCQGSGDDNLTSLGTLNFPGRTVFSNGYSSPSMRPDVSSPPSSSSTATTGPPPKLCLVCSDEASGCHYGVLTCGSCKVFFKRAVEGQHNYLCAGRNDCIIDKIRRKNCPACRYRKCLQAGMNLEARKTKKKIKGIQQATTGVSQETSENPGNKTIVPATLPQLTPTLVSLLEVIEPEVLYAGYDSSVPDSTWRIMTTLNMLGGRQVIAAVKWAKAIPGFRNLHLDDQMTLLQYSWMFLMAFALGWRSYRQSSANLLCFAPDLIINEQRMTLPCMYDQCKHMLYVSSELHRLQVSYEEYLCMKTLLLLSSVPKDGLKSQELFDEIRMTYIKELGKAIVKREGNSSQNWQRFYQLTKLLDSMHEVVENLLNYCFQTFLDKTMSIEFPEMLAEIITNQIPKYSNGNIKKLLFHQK
# 3',5'-cyclic-AMP phosphodiesterase 4B (Homo sapiens), sequence (Q07343 whole entry, looked up): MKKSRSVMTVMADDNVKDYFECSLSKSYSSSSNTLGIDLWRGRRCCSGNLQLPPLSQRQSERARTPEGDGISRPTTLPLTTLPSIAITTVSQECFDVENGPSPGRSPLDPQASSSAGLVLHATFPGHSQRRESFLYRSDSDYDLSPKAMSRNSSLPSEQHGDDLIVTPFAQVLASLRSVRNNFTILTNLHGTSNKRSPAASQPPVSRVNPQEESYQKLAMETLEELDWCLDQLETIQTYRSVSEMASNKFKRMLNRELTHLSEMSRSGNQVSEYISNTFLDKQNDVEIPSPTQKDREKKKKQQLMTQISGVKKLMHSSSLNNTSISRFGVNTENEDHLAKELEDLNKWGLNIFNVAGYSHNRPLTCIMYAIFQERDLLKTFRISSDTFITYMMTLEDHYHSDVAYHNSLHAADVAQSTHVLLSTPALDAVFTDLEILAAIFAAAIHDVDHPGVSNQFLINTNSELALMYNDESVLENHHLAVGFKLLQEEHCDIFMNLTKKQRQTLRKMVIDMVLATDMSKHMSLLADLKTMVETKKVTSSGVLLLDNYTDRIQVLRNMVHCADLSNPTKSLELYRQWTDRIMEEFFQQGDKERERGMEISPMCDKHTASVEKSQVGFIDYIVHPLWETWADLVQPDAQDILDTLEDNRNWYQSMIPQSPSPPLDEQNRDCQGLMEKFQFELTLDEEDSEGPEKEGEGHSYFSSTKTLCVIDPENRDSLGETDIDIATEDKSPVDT
# Muscarinic acetylcholine receptor M1 (Rattus norvegicus), sequence (P08482 whole entry, looked up): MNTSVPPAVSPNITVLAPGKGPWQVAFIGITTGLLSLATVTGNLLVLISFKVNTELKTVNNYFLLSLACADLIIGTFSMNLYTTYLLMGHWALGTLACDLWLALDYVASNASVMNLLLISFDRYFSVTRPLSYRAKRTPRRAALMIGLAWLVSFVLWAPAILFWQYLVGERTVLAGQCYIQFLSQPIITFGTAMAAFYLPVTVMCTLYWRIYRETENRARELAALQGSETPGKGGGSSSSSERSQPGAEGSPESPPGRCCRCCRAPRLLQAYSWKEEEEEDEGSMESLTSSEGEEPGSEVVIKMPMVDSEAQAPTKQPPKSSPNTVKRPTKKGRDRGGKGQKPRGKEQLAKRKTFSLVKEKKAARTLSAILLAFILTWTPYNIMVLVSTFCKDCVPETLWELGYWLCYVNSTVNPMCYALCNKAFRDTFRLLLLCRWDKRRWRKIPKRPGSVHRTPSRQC
# Cytochrome P450 1A2 (Homo sapiens), sequence (P05177 whole entry, looked up): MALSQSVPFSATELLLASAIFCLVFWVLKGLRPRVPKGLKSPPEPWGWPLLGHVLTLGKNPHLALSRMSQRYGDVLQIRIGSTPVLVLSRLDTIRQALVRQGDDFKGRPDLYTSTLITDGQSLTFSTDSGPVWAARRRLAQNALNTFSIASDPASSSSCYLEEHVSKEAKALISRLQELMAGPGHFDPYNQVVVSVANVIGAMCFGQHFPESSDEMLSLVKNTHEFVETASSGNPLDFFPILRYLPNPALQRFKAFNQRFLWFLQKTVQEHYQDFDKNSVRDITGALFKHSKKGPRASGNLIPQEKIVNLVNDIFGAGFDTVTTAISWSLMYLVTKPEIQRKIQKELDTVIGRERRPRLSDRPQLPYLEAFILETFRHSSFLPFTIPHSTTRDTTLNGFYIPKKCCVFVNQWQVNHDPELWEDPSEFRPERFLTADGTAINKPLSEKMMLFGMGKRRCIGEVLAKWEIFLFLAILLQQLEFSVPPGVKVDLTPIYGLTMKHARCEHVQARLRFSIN
# Pyruvate kinase PKM (Homo sapiens), sequence (P14618 whole entry, looked up): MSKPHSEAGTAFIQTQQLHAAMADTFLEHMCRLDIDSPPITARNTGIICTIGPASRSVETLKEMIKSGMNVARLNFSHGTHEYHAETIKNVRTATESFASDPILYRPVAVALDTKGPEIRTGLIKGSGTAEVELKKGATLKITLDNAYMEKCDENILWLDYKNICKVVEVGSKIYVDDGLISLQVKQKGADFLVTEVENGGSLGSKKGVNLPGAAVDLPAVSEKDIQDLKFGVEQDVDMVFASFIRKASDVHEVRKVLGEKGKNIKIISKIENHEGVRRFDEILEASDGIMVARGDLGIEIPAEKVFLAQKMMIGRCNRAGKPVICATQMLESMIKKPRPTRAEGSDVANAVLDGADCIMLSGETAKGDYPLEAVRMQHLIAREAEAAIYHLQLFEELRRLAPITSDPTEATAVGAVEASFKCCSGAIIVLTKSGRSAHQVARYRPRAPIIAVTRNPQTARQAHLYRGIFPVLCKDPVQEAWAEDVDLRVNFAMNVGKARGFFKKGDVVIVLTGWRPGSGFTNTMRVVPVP
# Guanine nucleotide-binding protein G(i) subunit alpha-1 (Homo sapiens), sequence (P63096 whole entry, looked up): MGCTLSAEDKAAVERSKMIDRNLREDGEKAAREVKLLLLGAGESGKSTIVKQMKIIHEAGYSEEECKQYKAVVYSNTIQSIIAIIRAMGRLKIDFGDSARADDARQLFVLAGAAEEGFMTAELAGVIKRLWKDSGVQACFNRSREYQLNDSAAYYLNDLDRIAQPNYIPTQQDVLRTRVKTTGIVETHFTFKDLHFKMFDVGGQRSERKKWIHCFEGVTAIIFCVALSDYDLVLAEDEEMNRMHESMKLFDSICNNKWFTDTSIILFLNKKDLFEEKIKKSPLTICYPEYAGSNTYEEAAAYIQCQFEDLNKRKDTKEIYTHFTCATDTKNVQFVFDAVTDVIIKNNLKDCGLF
# Pyruvate kinase (Leishmania mexicana), sequence (Q27686 2-499 E452W): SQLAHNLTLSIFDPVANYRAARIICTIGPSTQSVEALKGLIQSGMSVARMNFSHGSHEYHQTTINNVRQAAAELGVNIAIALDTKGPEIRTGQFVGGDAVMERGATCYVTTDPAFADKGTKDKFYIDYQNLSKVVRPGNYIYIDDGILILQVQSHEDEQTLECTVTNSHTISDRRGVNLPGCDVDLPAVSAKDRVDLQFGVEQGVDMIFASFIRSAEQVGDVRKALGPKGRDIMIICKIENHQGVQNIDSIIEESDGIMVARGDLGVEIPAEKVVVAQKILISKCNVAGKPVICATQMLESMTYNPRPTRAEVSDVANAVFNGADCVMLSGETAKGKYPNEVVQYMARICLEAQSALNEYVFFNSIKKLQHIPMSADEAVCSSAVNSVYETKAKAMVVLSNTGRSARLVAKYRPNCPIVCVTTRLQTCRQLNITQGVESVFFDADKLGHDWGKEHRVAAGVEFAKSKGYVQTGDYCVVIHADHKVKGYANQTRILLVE
# DNA repair nuclease/redox regulator APEX1 (Homo sapiens), sequence (P27695 whole entry, looked up): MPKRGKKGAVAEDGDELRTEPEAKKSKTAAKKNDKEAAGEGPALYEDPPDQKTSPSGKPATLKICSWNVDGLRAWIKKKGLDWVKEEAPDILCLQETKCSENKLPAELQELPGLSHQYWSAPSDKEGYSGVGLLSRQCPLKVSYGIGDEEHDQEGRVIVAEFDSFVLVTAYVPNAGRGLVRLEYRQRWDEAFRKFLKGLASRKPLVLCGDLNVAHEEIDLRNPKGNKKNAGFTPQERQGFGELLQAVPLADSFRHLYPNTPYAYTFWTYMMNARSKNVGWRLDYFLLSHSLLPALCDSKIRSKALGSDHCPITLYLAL
structure (smiles),measurement,setting,value
Cc1cccc(C)c1NC(=O)C[N+](C)(C)C,"activity change, negative = inhibition",[1],0.892% (inactive)
same,Potency,[2],inactive
same,"activity change, negative = inhibition",[3],11.6% (inactive)
same,"activity, negative = inhibition",[4],8.11% (inactive)
same,Potency,[5],> 46 µM (inactive)
same,Potency,[6],> 46 µM (inactive)
same,Potency,[7],inactive
same,Potency,[8],inactive
same,outcome,[9],inactive
same,Potency,[10],inactive
same,Potency,[11],inactive
same,Potency,[12],inactive
same,outcome,[13],inactive
same,outcome,[14],inactive
same,outcome,[15],inactive
same,"activity change, negative = inhibition",[16]; at 57.5 µM (top of the series),-1.34% (inactive)
same,max response,[16]; measured here: cell count channel max response,-10.6%
same,max response,[16]; measured here: lipid channel max response,-11.6%
same,Potency,[17],inactive
same,Potency,[18],inactive
same,Potency,[19],inactive
